Assay [1] in a line: qHTS assay to identify small molecule agonists of H2AX (AID 1224845; active = well fitted activation curve with a large enough effect in the signal ratio in the repeat runs, not every such curve was filed as active; the % refers to the signal ratio; also: potency is read from the fitted curve at half-maximal effect). Summed up: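 Phospho-H2AX Ser139 measured by HTRF (ex 320 nm; em 665 and 620 nm) after 24 hr antibody incubation. Compounds, 15 concentrations, 0.76% DMSO, were applied to CHO-K1 cells for 3hr at 37C before lysis.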
For orientation: Quantitative high-throughput screening tests each substance at several concentrations.

The nature of assay [2]: qHTS assay to identify small molecule agonists of the hypoxia (HIF-1) signaling pathway (AID 1224846; active = well fitted activation curve with a large enough effect in the signal ratio in the repeat runs, not every such curve was filed as active; the % refers to the signal ratio; also: % is scaled to controls: 0 for no effect and ±100 for the full control effect). Summed up:
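Compounds added to ME-180 cells carrying hypoxia-response-element beta-lactamase reporter (0.5% dialyzed FBS, 5 h preplating), 17 h at 37C; agonist activity detected by CCF4-AM B/G FRET read-out.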

Assay [3] can be described thus: qHTS assay to identify small molecule agonists of H2AX - cell viability counter screen (AID 1224847; calls by dose curve; also: nearly all actives have a fitted effect of over 30% in size; also: potency is read from the fitted curve at half-maximal effect). The procedure, abridged: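 Quantitative HTS viability measurement: CHO-K1 wild-type cells in serum (10% FBS) medium, short 3 hr drug exposure at 37C with 0.76% DMSO, CellTiter-Glo luminescent detection.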
Assay [4] is described as follows: qHTS assay to identify small molecule antagonists of the estrogen related receptor (ERR) signaling pathway from Tox21 library (AID 1224848). Also: nearly all actives have a fitted effect of over 50% in size. Also: potency is read from the fitted curve at half-maximal effect. Summed up:
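ERR cell line, 2,000 cells/well. 6 h settle, then compound (DMSO) added; 18 h at 37 C; ONE-Glo luminescence after 30 min RT.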

Assay [5] is described as follows: qHTS assay to identify small molecule agonists of the estrogen related receptor (ERR) signaling pathway from Tox21 library (AID 1224849; calls by dose curve; also: % is scaled to controls: 0 for no effect and ±100 for the full control effect; nearly all actives have a fitted effect of over 15% in size). To be noted: ERR reporter cell line, ONE-Glo luciferase, 18 h; at 92.4 µM (top of the series) unless noted. Summed up: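 Luminescent agonist read-out (One-Glo, 30-minute room-temperature incubation) following 18-hour compound treatment at 37 C of the ERR cell line, which had been plated 6 hours before dosing.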

Assay [6] is described as follows: qHTS RealTime-Glo MT Cell Viability Assay in HepG2 cells - 24 hour (AID 1224867). Also: nearly all actives have a fitted effect of over 50% in size. Also: potency is read from the fitted curve at half-maximal effect. As to activity change, negative = cytotoxicity: % is scaled to controls: 0 for no effect and ±100 for the full control effect. Summed up: (§1)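 Cells + NanoLuc/prosubstrate dispensed (600 cells/well) → 5 h at 37 C/5% CO2 → compounds in DMSO transferred → 40 h incubation at 37 C, luminescence read at 0, 8, 16, 24, 32, 40 h.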
A short description of assay [7]: A CellTox Green Cytotoxicity Assay to monitor cytotoxicity in HEK293 cells - 0 hour (AID 1224869). Also: % is scaled to controls: 0 for no effect and ±100 for the full control effect; nearly all actives have a fitted effect of over 50% in size. The procedure, abridged:
(§2)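 Fluorescence from a DNA-binding dye excluded by viable cells was measured repeatedly in the same HEK293 wells (600 cells/well) during continuous compound exposure at 37 C. Each assay gives one read point: 0, 8, 16, 24, 32 or 40 h.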

The nature of assay [8]: qHTS RealTime-Glo MT Cell Viability Assay in HepG2 cells - 40 hour (AID 1224870). Also: nearly all actives have a fitted effect of over 50% in size. Also: potency is read from the fitted curve at half-maximal effect. Summed up: (§3)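 Real-time viability: cells seeded at 600 per well together with NanoLuc and cell-permeant prosubstrate, compounds added after 5 h incubation. Luminescence tracked at 0, 8, 16, 24, 32 and 40 h of exposure.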
Assay [9] is described as follows: A CellTox Green Cytotoxicity Assay to monitor cytotoxicity in HEK293 cells - 40 hour (AID 1224871). Also: nearly all actives have a fitted effect of over 45% in size. Also: potency is read from the fitted curve at half-maximal effect. Summed up: as §2
A short description of assay [10]: qHTS RealTime-Glo MT Cell Viability Assay in HepG2 cells - 8 hour (AID 1224873). Also: nearly all actives have a fitted effect of over 55% in size. Also: potency is read from the fitted curve at half-maximal effect. The procedure, abridged: as §3
Assay [11] can be described thus: A CellTox Green Cytotoxicity Assay to monitor cytotoxicity in HEK293 cells - 24 hour (AID 1224875). Also: nearly all actives have a fitted effect of over 45% in size. Also: potency is read from the fitted curve at half-maximal effect. As to activity change: % is scaled to controls: 0 for no effect and ±100 for the full control effect. Summed up:
as §2

Assay [12] is described as follows: qHTS RealTime-Glo MT Cell Viability Assay in HepG2 cells - 32 hour (AID 1224877). Also: nearly all actives have a fitted effect of over 55% in size. Also: potency is read from the fitted curve at half-maximal effect. The procedure, abridged: as §1
Assay [13] can be described thus: A CellTox Green Cytotoxicity Assay to monitor cytotoxicity in HepG2 cells - 24 hour (AID 1224878). Also: nearly all actives have a fitted effect of over 45% in size. Also: potency is read from the fitted curve at half-maximal effect. As to Cytotoxicity: % is scaled to controls: 0 for no effect and ±100 for the full control effect. The procedure, abridged:
(§4)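 Real-time cytotoxicity: fluorescence of a cell-impermeant cyanine dye binding DNA of dead HepG2 cells, measured repeatedly (0–40 h) during compound exposure at 37 C. Cells seeded 600/well with reagent, dosed after 5 h.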

Assay [14] is described as follows: A CellTox Green Cytotoxicity Assay to monitor cytotoxicity in HepG2 cells - 40 hour (AID 1224879). Also: nearly all actives have a fitted effect of over 40% in size. Also: potency is read from the fitted curve at half-maximal effect. Summed up:
as §4

The nature of assay [15]: qHTS RealTime-Glo MT Cell Viability Assay in HEK293 cells - 0 hour (AID 1224880). Also: top concentration of the series differs between compounds; % is scaled to controls: 0 for no effect and ±100 for the full control effect; nearly all actives have a fitted effect of over 45% in size. Summed up:
(§5)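 Luminescence, which tracks viable cell number through reduction of the prosubstrate to a NanoLuc substrate, was read over continuous 37 C culture. Cells (600/well) were premixed with reagent and rested 5 h before 23 nL of compound in DMSO was pinned.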

The nature of assay [16]: A CellTox Green Cytotoxicity Assay to monitor cytotoxicity in HepG2 cells - 16 hour (AID 1224876). Also: nearly all actives have a fitted effect of over 45% in size. Also: potency is read from the fitted curve at half-maximal effect. Summed up:
as §4

Assay [17] in a line: qHTS assay to identify small molecule agonists of the hypoxia (HIF-1) signaling pathway - cell viability counter screen (AID 1224844; calls by dose curve). The procedure, abridged:
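Cytotoxicity measured by CellTiter-Glo ATP luminescence in the wells also read for beta-lactamase signal. Cells were HRE-bla ME-180 (2,000/well, 0.5% dialyzed FBS), exposed to compounds for 17 h at 37C.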

The nature of assay [18]: qHTS RealTime-Glo MT Cell Viability Assay in HEK293 cells - 32 hour (AID 1224868). Also: nearly all actives have a fitted effect of over 50% in size. Also: potency is read from the fitted curve at half-maximal effect. Summed up: (§6)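 Tox21 10K qHTS, HEK293, 600 cells/well, RealTime-Glo reagent co-dispensed with cells; 5 h preincubation, compound by pintool, 37 C, luminescence at 0–40 h.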
Assay [19] is described as follows: qHTS RealTime-Glo MT Cell Viability Assay in HEK293 cells - 16 hour (AID 1224872). Also: nearly all actives have a fitted effect of over 50% in size. Also: potency is read from the fitted curve at half-maximal effect. The procedure, abridged:
as §6

The nature of assay [20]: qHTS RealTime-Glo MT Cell Viability Assay in HEK293 cells - 40 hour (AID 1224874). Also: nearly all actives have a fitted effect of over 50% in size. Also: potency is read from the fitted curve at half-maximal effect. To be noted: RealTime-Glo luminescence; max response: stronger effect = lower value. Summed up:
as §5

The structures appear in SMILES notation. Unmarked numbers belong to inactive results. Inconclusive results are not listed. Activity calls are given as the source filed them. Unless noted, calls follow the shape of the dose curve; as a rule, active = well fitted curve in the direction sought with a large enough effect in the repeat runs; inconclusive = weak or mixed curves; inactive = no such curve, though single readings can be large; an effect the other way counts as inactive or inconclusive.

For the compound `CCOc1cc(C(C)(C)C)ccc1C1COC(c2c(F)cccc2F)=N1` (stereo unspecified), the Potency result in assay [1], in [6], in [7], in [8], in assay [9] and in [10] was “inactive” in each case. In addition, the Potency result in [11], in [12], in [13], in assay [14] and in assay [15] was “inactive” throughout. In addition, the outcome in assay [2] was inactive. Besides, the Potency in [3] was 30.7 µM (active); in assay [4] it was 37.1 µM (active). For the same compound, the activity change, positive = activation in assay [5] is -39.5% [at 42.5 µM].
With `O=C1NCN(c2ccccc2)C12CCN(CC1COc3ccccc3O1)CC2` (stereo unspecified), the Potency entry in assay [1], in assay [3], in assay [7], in assay [8], in assay [9] and in assay [11] was “inactive” throughout. The Potency result in assay [16], in assay [12], in assay [13], in [14] and in [15] was “inactive” each time. The compound was called inactive in [2]. Also, the activity change, positive = activation in assay [5] was 0.381% [at 42.5 µM].
With `CC(C)(C)C(O)C(Oc1ccc(-c2ccccc2)cc1)n1cncn1` (stereo unspecified), the Potency was 54.9 µM (active) in [17]; 27.3 µM (active) in assay [4]; 24.5 µM (active) in assay [18]; 49 µM (active) in assay [19]; 21.9 µM (active) in assay [20]. In assay [5], the activity change, positive = activation is -60.3%. In addition, the Potency entry in [6], in assay [8], in assay [9], in [10], in assay [11] and in assay [12] was “inactive” each time. Also, the Potency entry in [15] was “inactive”.
`CCCCCCCCCCCCCC[P+](CCCCCC)(CCCCCC)CCCCCC` (tested in a mixture with another compound): the Potency in [1] was 17.9 µM (active); in [3], 5.05 µM (active); in assay [6], 30.9 µM (active); in [18], 4.9 µM (active); in assay [8] it was 24.6 µM (active); in assay [9] it was 13.8 µM (active). Further, the Potency in assay [19] was 13.8 µM (active); in [10] it was 49 µM (active); in assay [20] it was 3.47 µM (active); in assay [11], 13.8 µM (active); in assay [16], 38.9 µM (active); in [12], 24.6 µM (active). For the same compound, the Potency in assay [13] and in assay [14] was 24.6 µM (active) in each case. Further, the Potency result in assay [7] and in assay [15] was “inactive” in each case.
On to `Clc1ccc(CCC(Cn2ccnc2)Sc2c(Cl)cccc2Cl)cc1` (stereo unspecified), for which the Potency in [17] is 23.9 µM (active); in assay [4], 18.8 µM (active); in [18] it was 9.52 µM (active); in assay [14], 10.7 µM (active). In addition, the activity change, positive = activation in [5] is -61.6% [at 42.5 µM]. In addition, the Potency result in [8], in [9], in [11] and in assay [15] was “inactive” throughout.
Consider `N#C/C=C/C#N`, for which the Potency entry in [1], in assay [3], in [6], in [7], in assay [8] and in assay [10] was “inactive” throughout. The Potency entry in assay [11], in assay [16], in assay [12], in assay [13] and in assay [14] was “inactive” each time.
For `FC(F)(F)c1cccc(C2=CCN(CCc3ccc4ccccc4c3)CC2)c1`, the Potency result in [1], in [4], in assay [6], in assay [18], in assay [7] and in assay [8] was “inactive” each time. Also, the Potency entry in [9], in assay [19], in assay [10], in [11], in assay [16] and in assay [12] was “inactive” each time. Further, the Potency result in [13], in assay [14] and in [15] was “inactive” in each case. Also, the call in assay [2] was inactive. Also, in assay [5], the activity change, positive = activation was -0.643% [at 42.5 µM]. The max response in [20] is 2.33%.
Consider `[Cl][Sn]([c]1ccccc1)([c]1ccccc1)[c]1ccccc1`, for which the Potency in [1] is 0.677 µM (active); in assay [3] it was 1.52 µM (active); in [4], 0.58 µM (active); in [6] it was 2.61 µM (active); in [18], 0.262 µM (active); in assay [8], 2.61 µM (active). Also, the Potency in assay [9] was 1.65 µM (active); in assay [19], 0.293 µM (active); in assay [10], 7.37 µM (active); in assay [20] it was 0.233 µM (active); in assay [11], 1.85 µM (active); in assay [16], 3.29 µM (active). Further, the Potency in [12], in assay [13] and in assay [14] was 2.61 µM (active) throughout. Also, the activity change, positive = activation in [5] is -65.5% [at 19 µM]. Further, in assay [7], the cytotoxicity was -13.5% [at 15.8 µM]. Moreover, in assay [15], the activity change, negative = cytotoxicity is 1.26% [at 15.8 µM].
As for `S=C=Nc1cccc2ccccc12`, in assay [17], the Potency was 48.5 µM (active). For the same compound, the activity change, positive = activation in assay [5] was -54.3%. Moreover, the Potency entry in assay [18], in [7], in assay [8], in assay [9], in [19] and in assay [10] was “inactive” throughout. Further, the Potency entry in [11], in assay [16], in assay [12], in assay [13], in assay [14] and in assay [15] was “inactive” throughout.
In the case of `CCOC(=O)CC(=O)CCl`, the Potency entry in [1], in assay [3], in assay [7], in assay [8], in assay [12] and in assay [13] was “inactive” each time. The Potency result in assay [14] and in [15] was “inactive” in each case. Further, the Potency in assay [18] is 43.6 µM (active); in [19] it was 38.9 µM (active); in assay [20], 43.6 µM (active).
For `COC(=O)N(C(=O)N1COC2(C(=O)OC)Cc3cc(Cl)ccc3C2=N1)c1ccc(OC(F)(F)F)cc1` (stereo unspecified), the Potency entry in assay [1], in assay [18], in [7], in assay [8], in assay [9] and in [10] was “inactive” each time. Also, the Potency result in assay [11], in assay [16], in assay [12], in assay [13], in assay [14] and in assay [15] was “inactive” in each case. Besides, in assay [4], the Potency is 11.9 µM (active). Besides, the activity change, positive = activation in assay [5] is -49.3% [at 42.5 µM].
As to `CC(=[OH+])/C=C(/C)[O-].CC(=[OH+])/C=C(\C)[O-].CC(=[OH+])/C=C(\C)[O-].[Fe]`, the Potency result in assay [1], in assay [3], in assay [6], in assay [18], in assay [7] and in [8] was “inactive” each time. For the same compound, the Potency result in assay [9], in assay [19], in assay [10], in [11], in [16] and in assay [12] was “inactive” throughout. Besides, the Potency entry in [13] and in assay [14] was “inactive” in each case. In addition, the max response in assay [20] is 5.66%.
Regarding `ClCc1ccccc1CCl`, the Potency result in [1], in [3], in [6], in assay [7], in [8] and in assay [10] was “inactive” each time. Further, the Potency result in [11], in assay [16], in assay [12] and in assay [15] was “inactive” each time. In addition, the Potency in assay [9] was 49 µM (active).
On to `OC(c1ccc(Cl)cc1)(c1ccc(Cl)cc1)C(Cl)(Cl)Cl`, for which the Potency was 21.9 µM (active) in assay [17] and 49 µM (active) in assay [9]. The Potency result in assay [4], in assay [6], in assay [7], in assay [8], in assay [10] and in assay [11] was “inactive” throughout. Besides, the Potency result in assay [16], in assay [12], in assay [13], in assay [14] and in [15] was “inactive” throughout.

These data come from PubChem BioAssay (Tox21).
